Eight compounds from PubChem BioAssay (NCATS) can be followed below.

Assay [1] can be described thus: qHTS assay for small molecule antagonists of peroxisome proliferator-activated receptor delta signaling (AID 588535; active = well fitted inhibition curve with a large enough effect in the signal ratio, with a control signal flat, not every such curve was filed as active; the % refers to the signal ratio;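 as to max response: cells co-treated with a PPAR-delta agonist as stimulator during compound exposure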). Particulars: HEK293T PPARd-UAS-bla, beta-lactamase FRET ratio, 18 h; 460 nm channel. The procedure, abridged:
(§1)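 Fluorescence from CCF4-loaded GeneBLAzer PPAR-delta-UAS-bla HEK293T cells (2 hrs RT loading) quantified reporter inhibition after an 18 hr, 37 C compound exposure across a titration.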

Assay [2] has as its target Peroxisome proliferator-activated receptor delta (Homo sapiens) (UniProt Q03181). The description is as above. The procedure, abridged: as §1
A short description of assay [3]: qHTS assay for small molecule agonists of retinoid X receptor alpha signaling (AID 588544). Particulars: HEK293T RXRa-UAS-bla, beta-lactamase reporter, 18 h; 530 nm emission.
In assay [4] the target is Retinoic acid receptor RXR-alpha (Homo sapiens) (UniProt P19793). The assay is described as above.
The target of assay [5] is Thyroid hormone receptor beta (Homo sapiens) (UniProt P10828). Kind of assay: qHTS assay for small molecule agonists of thyroid hormone receptor beta signaling (AID 588545). Summed up: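 HEK 293 TR-UAS-bla; agonist mode; 18 hrs, 37 C; CCF4, ex 405/em 460 and 530 nm; norm. T3 10 nM = 100%, DMSO = 0%; Hill fit → EC50, efficacy.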
Assay [6] is described as follows: qHTS assay for small molecule antagonists of retinoid X receptor alpha signaling (AID 588546; active = well fitted inhibition curve with a large enough effect in the signal ratio, with a control signal flat, not every such curve was filed as active; the % refers to the signal ratio;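 also: cells stimulated with 9-cis-retinoic acid as agonist; % is scaled to controls: 0 for no effect and ±100 for the full control effect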). The conditions noted are these: HEK293T RXRa-UAS-bla, beta-lactamase ratio, antagonist mode; measured here: W530 green channel, cytotoxicity proxy. The procedure, abridged:
(§2)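 Beta-lactamase reporter inhibition, read as CCF4 fluorescence ratio (ex 405, em 460/530 nm) after 2 h at RT. HEK293T UAS-bla cells, 2500/well, were stimulated with 9-cis-RA at 500 or 100 nM final alongside test compound for 18 h at 37 C.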

Assay [7] has as its target Retinoic acid receptor RXR-alpha (Homo sapiens) (UniProt P19793). Described as above. Particulars: HEK293T RXRa-UAS-bla, beta-lactamase ratio, antagonist mode. The procedure, abridged: as §2
Assay [8] addresses Thyroid hormone receptor beta (Homo sapiens) (UniProt P10828). Kind of assay: qHTS assay for small molecule antagonists of thyroid hormone receptor beta signaling (AID 588547; active = well fitted inhibition curve with a large enough effect in the signal ratio, with a control signal flat, not every such curve was filed as active; the % refers to the signal ratio;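 also: cells stimulated with 0.4 nM T3 agonist during compound exposure; series mostly up to about 77 µM; % is scaled to controls: 0 for no effect and ±100 for the full control effect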). Particulars: TR-UAS-bla HEK293, beta-lactamase ratio, antagonist mode, 18 h. The procedure, abridged:
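TR-UAS-bla GripTite HEK293 cells in 2% charcoal/dextran FBS medium; compounds 0.59 nM to 92 uM with T3 at 0.4nM final, 18 h at 37 C. Beta-lactamase read by CCF4 fluorescence (460/530 nm); Hill fits gave IC50 and efficacy.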

The target of assay [9] is Voltage-gated inwardly rectifying potassium channel KCNH2 (Homo sapiens) (UniProt Q12809). Kind of assay: qHTS Assay for Small Molecule Inhibitors of the Human hERG Channel Activity (AID 588834; active = well fitted curve in the direction sought with a large enough effect; an effect the other way counts as inactive or inconclusive;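 also: lower thallium flux fluorescence means stronger hERG block; nearly all actives have a fitted effect of over 50% in size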; also: potency is read from the fitted curve at half-maximal effect). The procedure, abridged:
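hERG block measured as reduced thallium-dye (FluxOR) fluorescence after stimulation buffer addition, read over 2 min. Cells were hERG-BacMam-transduced U2OS exposed to compound ~10 min […]; concentration-response fitted with Hill equation for AC50.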

The target in assay [10] is Luciferin 4-monooxygenase (Photinus pyralis) (UniProt P08659). Kind of assay: Biochemical firefly luciferase enzyme assay for NPC (AID 624030; active = well fitted curve in the direction sought with a large enough effect; an effect the other way counts as inactive or inconclusive;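 also: purified P. pyralis luciferase at 10 nM with luciferin and ATP substrate; series mostly up to about 59 µM; 0% = DMSO and -100% = full luciferase inhibition by PTC124 control; nearly all actives have a fitted effect of over 70% in size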). Summed up: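 Purified P. pyralis luciferase at 10 nM in 50 mM Tris Acetate (final), luminescence read within 5 minutes of enzyme addition to compounds. Activity normalised to PTC124 versus DMSO; concentration-response curves classed by r2, magnitude and activity.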

Assay [11] can be described thus: S16 Schwann cell viability assay (CellTiter-Glo assay) (AID 624031; active = well fitted curve in the direction sought with a large enough effect; an effect the other way counts as inactive or inconclusive;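 also: native untransfected S16 rat Schwann cells; cellular ATP luminescence as a viability measure; series mostly up to about 58 µM; plate controls were DMSO-treated cells for no effect and cell-free wells for full effect; nearly all actives have a fitted effect of over 70% in size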). The procedure, abridged:
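Cells were seeded at 500-750 per well in phenol red-free DMEM with 10% FBS and left overnight. Compounds or DMSO were pinned in, incubation ran 24 h at 37 °C/5% CO2, then CellTiter-Glo reagent was added and luminescence measured.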

Assay [12] in a line: S16 Schwann cell PMP22 intronic element firefly luciferase assay (AID 624032; active = well fitted curve in the direction sought with a large enough effect; an effect the other way counts as inactive or inconclusive;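 also: series mostly up to about 58 µM; plate controls were DMSO for no effect and PTC124 positive control mean for full effect; nearly all actives have a fitted effect of over 30% in size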). The procedure, abridged: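 Rat S16 Schwann cells stably carrying firefly luciferase driven by a PMP22 intronic element, in 10% FBS, treated 24 h at 37 C. ONE-Glo luminescence normalized to PTC124 control and DMSO (0%); curves classed by r2, magnitude and activity.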
A short description of assay [13]: S16 Schwann cell PMP22 intronic element beta-lactamase assay (AID 624044).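 Also: 0% = DMSO and -100% = potassium clavulanate positive control; nearly all actives have a fitted effect of over 15% in size.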 The procedure, abridged: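 Beta-lactamase reporter under a PMP22 intronic regulatory element in stable S16 rat Schwann cells; 24 h compound exposure. 460 nm blue signal normalized between DMSO (0%) and potassium clavulanate, with 535 nm FRET tracking viability; curves classed by r2 and response.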

In assay [14] the target is Peroxisome proliferator-activated receptor gamma (Homo sapiens) (UniProt P37231). Kind of assay: qHTS assay for small molecule agonists of peroxisome proliferator-activated receptor gamma signaling (AID 588536; active = well fitted curve in the direction sought with a large enough effect in the signal ratio, with a control signal flat, not every such curve was filed as active; the % refers to the signal ratio;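 also: 0% = DMSO basal wells and 100% = rosiglitazone at 2 µM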). Summed up:
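Beta-lactamase reporter read-out: CCF4 fluorescence (ex 405, em 460/530 nm) after 2 h at RT. HEK293 GeneBLAzer cells were treated for 16 h at 37 C. Hill fits gave EC50 and efficacy versus 2 uM rosiglitazone (100%) and DMSO (0%).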

Assay [15] has the same target. The assay can be described thus: qHTS assay for small molecule antagonists of peroxisome proliferator-activated receptor gamma signaling (AID 588537; active = well fitted inhibition curve with a large enough effect in the signal ratio, with a control signal flat, not every such curve was filed as active; the % refers to the signal ratio;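 also: reporter cells co-stimulated with 50 nM rosiglitazone agonist during compound treatment; % of control where 0% means no effect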). Summed up: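 Fluorescence at 460 and 530 nm (405 nm excitation) reported beta-lactamase cleavage of CCF4 after 2 h room-temperature loading. HEK293 reporter cells in 1% charcoal/dextran-treated FBS had received compound and rosiglitazone for 16 h.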

In assay [16] the target is Vitamin D3 receptor (Homo sapiens) (UniProt P11473). Kind of assay: qHTS assay for small molecule antagonists of vitamin D receptor signaling (AID 588541).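 Also: receptor activated by calcitriol during compound treatment; series mostly up to about 77 µM; % is scaled to controls: 0 for no effect and ±100 for the full control effect.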 The procedure, abridged: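 VDR-UAS-bla HEK293T cells in 2% charcoal-stripped FBS were stimulated with 1-alpha,25-dihydroxyvitamin D3 (3 nM final) plus compound for 16 h at 37 C. The beta-lactamase CCF4 readout was normalized to 50 nM agonist and DMSO, and Hill fits gave IC50.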

For assay [17] the target is unchanged. The assay can be described thus: qHTS assay for small molecule agonists of vitamin D receptor signaling (AID 588543).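 Also: 0% = DMSO basal and 100% = reference agonist control.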 Summed up: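 Agonist-mode beta-lactamase reporter: HEK293T VDR-UAS-bla cells in charcoal-stripped 2% FBS, compound series 16 h 37 C, CCF4 2 h RT. EC50 from Hill fit, scaled against DMSO and 50 nM calcitriol control.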
Assay [18] can be described thus: qHTS of Trypanosoma Brucei Inhibitors: LOPAC Validation (AID 624147; active = well fitted curve in the direction sought with a large enough effect; an effect the other way counts as inactive or inconclusive; also: 0% is about no effect). The procedure, abridged: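 Quantitative HTS: titrated library compounds versus trypanosomal pyruvate kinase in TEA buffer (pH 7.2) containing KCl, MgCl2, BSA and Tween-20. Reactions were initiated with ADP, 130 uM final. Kinase-Glo Plus luminescence was read after 45 min at RT.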
The target of assay [19] is Glucagon-like peptide 1 receptor (Homo sapiens) (UniProt P43220). The assay can be described thus: qHTS of GLP-1 Receptor Agonists: LOPAC Validation (AID 624148; active = well fitted curve in the direction sought with a large enough effect; an effect the other way counts as inactive or inconclusive;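 also: 0% is about no effect; higher luminescence signal means agonism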). The procedure, abridged: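 HEK293 cells stably co-expressing GLP-1R and a cAMP-responsive luciferase reporter, plated 12 hours before compound, then incubated 4-6 hr at 37 deg C. Luminescence read 12 min after detection reagent.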

The structures appear in SMILES notation. “And” between values parts separate entries of the source, which are not always exact repeats. Equal entries are not always repeated. Records with an inconclusive call do not appear. The source made the active and inactive calls. Unless noted, calls follow the shape of the full dose curve.

Chain of Thyroid hormone receptor beta (Homo sapiens) (P10828 whole entry, looked up): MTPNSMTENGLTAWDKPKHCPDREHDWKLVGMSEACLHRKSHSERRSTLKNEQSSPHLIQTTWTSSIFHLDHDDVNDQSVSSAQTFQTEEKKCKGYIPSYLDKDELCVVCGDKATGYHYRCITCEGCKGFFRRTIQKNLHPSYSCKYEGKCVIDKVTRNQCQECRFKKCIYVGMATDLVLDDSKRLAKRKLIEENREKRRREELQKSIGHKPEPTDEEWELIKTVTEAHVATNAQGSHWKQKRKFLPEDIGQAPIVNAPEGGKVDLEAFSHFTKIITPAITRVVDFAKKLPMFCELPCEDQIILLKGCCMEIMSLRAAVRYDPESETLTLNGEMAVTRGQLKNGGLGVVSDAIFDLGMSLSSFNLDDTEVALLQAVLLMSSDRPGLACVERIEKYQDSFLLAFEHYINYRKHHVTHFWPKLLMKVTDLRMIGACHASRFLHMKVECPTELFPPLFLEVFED
Chain of Peroxisome proliferator-activated receptor gamma (Homo sapiens) (P37231 whole entry, looked up): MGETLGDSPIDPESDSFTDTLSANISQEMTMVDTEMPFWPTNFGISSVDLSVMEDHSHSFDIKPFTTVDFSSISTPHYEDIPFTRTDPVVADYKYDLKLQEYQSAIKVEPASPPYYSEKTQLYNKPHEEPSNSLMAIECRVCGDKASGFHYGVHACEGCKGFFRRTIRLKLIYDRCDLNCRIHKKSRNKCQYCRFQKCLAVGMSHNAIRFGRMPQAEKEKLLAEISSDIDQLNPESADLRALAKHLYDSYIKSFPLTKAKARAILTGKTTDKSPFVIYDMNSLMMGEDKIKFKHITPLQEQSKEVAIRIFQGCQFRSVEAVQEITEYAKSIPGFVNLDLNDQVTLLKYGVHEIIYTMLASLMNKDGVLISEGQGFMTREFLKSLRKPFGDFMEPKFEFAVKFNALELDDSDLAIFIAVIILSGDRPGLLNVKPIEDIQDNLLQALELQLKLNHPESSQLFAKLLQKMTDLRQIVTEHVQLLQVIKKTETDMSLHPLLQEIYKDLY
Chain of Retinoic acid receptor RXR-alpha (Homo sapiens) (P19793 whole entry, looked up): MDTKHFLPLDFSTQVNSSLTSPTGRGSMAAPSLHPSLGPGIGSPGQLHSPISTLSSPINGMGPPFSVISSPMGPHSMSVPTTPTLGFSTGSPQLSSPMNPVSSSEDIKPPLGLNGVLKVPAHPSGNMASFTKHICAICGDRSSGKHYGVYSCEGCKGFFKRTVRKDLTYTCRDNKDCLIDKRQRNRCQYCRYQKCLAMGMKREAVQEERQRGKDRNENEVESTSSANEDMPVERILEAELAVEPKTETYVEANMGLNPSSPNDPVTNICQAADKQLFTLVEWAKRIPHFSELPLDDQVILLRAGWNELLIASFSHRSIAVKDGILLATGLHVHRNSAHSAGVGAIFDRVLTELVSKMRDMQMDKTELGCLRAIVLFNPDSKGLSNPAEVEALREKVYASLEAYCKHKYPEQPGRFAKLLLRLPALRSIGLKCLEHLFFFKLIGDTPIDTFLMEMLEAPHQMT
Chain of Vitamin D3 receptor (Homo sapiens) (P11473 whole entry, looked up): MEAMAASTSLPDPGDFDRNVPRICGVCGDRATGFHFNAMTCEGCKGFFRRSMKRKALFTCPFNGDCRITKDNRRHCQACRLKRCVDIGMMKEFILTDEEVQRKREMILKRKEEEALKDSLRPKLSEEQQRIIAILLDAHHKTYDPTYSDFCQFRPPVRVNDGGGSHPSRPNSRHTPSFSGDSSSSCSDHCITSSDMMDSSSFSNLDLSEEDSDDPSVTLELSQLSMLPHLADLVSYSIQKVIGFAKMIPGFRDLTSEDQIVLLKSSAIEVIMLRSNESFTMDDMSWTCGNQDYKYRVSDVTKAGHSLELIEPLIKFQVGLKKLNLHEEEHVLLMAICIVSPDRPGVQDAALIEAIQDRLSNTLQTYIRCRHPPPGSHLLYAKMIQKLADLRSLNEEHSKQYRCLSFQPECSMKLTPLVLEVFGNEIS
Chain of Voltage-gated inwardly rectifying potassium channel KCNH2 (Homo sapiens) (Q12809 whole entry, looked up): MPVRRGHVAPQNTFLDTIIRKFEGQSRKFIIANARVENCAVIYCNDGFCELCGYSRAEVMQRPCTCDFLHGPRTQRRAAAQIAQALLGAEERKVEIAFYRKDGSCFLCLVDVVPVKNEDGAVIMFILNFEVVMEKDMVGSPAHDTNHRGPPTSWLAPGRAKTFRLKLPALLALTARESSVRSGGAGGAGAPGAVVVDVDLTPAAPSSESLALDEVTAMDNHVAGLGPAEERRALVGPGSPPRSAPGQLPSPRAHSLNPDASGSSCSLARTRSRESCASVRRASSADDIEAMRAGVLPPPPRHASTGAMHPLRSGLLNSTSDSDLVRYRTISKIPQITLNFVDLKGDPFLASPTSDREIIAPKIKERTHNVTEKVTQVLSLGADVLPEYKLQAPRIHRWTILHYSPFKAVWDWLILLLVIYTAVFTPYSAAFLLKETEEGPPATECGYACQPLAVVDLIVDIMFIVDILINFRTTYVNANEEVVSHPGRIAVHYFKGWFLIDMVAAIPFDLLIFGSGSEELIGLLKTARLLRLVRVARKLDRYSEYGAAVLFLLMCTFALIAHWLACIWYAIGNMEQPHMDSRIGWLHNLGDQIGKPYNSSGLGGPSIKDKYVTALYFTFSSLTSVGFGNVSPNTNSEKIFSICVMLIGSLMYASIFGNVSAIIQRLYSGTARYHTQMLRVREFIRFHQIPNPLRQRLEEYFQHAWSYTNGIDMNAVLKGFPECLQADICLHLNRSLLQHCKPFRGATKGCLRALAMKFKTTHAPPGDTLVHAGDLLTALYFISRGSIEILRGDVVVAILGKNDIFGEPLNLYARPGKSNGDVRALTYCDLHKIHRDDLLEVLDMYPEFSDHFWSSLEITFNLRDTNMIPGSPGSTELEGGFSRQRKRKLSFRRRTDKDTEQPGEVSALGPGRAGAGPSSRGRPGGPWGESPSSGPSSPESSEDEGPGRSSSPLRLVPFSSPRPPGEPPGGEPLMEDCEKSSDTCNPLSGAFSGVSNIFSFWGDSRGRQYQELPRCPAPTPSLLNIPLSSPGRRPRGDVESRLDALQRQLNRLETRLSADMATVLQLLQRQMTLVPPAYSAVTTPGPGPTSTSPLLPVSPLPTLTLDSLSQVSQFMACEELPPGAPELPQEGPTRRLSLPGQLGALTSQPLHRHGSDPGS
Chain of Luciferin 4-monooxygenase (Photinus pyralis) (P08659 whole entry, looked up): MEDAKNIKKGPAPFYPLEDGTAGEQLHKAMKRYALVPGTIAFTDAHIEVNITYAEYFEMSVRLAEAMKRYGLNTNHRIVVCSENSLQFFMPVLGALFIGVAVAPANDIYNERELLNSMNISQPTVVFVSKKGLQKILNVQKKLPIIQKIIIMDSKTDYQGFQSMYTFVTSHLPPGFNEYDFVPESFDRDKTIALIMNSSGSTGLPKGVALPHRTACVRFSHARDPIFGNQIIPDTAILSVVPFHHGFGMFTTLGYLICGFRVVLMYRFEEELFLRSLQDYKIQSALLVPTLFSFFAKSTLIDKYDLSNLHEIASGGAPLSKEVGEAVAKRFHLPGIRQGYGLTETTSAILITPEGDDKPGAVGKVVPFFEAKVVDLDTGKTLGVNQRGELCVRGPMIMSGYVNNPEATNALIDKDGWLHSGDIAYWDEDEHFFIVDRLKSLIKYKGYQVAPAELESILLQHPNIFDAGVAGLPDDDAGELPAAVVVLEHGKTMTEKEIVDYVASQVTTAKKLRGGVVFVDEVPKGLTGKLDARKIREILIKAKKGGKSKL
Chain of Peroxisome proliferator-activated receptor delta (Homo sapiens) (Q03181 whole entry, looked up): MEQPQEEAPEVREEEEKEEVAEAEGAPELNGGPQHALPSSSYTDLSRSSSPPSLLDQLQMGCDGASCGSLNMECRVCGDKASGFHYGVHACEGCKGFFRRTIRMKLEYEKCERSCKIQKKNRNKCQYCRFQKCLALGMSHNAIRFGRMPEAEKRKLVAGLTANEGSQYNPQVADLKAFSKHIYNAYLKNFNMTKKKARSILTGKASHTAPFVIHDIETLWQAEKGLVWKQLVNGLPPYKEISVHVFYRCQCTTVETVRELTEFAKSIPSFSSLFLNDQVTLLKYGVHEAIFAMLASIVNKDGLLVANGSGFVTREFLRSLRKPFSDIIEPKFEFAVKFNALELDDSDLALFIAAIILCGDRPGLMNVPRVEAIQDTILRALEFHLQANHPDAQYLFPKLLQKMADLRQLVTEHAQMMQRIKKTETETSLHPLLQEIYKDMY
Chain of Glucagon-like peptide 1 receptor (Homo sapiens) (P43220 whole entry, looked up): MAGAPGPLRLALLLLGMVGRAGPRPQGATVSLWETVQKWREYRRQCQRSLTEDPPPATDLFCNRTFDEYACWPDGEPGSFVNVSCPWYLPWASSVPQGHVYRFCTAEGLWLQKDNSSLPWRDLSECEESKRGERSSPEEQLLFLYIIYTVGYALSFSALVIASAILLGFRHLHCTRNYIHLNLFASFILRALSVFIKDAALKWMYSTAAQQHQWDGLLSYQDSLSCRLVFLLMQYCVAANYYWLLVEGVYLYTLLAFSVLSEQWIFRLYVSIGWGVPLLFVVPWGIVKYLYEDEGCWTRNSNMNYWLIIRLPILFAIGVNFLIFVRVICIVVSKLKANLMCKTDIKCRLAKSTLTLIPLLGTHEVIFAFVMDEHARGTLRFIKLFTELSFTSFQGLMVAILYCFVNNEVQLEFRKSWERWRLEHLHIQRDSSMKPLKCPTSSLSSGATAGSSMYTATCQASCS

In the case of `Cc1ccc(C)c(OCCCC(C)(C)C(=O)O)c1`, the max response is 34% in assay [1]; 26.9% and -2.09% in assay [3]; 4.23% and -4.48% in [6]; 1.18% (inactive) and -8.41% (inactive) in assay [7]. Further, the result in assay [2], in [4] and in [5] was inactive. For the same compound, the activity change % (negative = inhibition) in [8] is -13.4% (inactive) and -13.2% (inactive). The Potency result in [9], in assay [10], in assay [11], in assay [12] and in [13] was “inactive” each time.
For the compound `Clc1ccc(C(Cn2ccnc2)OCc2c(Cl)cccc2Cl)c(Cl)c1` (stereo unspecified), in assay [9], the Potency was 7.94 µM (active).
On to `COC(=O)C1=C(C)NC(C)=C(C(=O)OC(C)C)C1c1cccc2nonc12` (stereo unspecified), for which, in assay [9], the Potency entry is “inactive”.
`COc1cc(OC)c(C(=O)CCCN2CCCC2)c(OC)c1`: the max response in assay [1] is 15.9%; in assay [3], 3.94%; in assay [6], -15.1%; in [7], -23.6% (inactive). Moreover, the compound was classed as inactive in [2], in assay [14], in assay [16], in assay [17], in assay [4] and in [5]. For the same compound, the Potency entry in [15], in assay [9], in assay [10], in assay [11] and in assay [12] was “inactive” throughout.
As to `NS(=O)(=O)c1cc(C(=O)O)c(NCc2ccco2)cc1Cl`, the max response in assay [1] was -4.16% and 9.44%. Further, the compound was classed as inactive in [2], in assay [14], in assay [16], in assay [17] and in [5]. In addition, the Potency result in assay [15], in [10], in assay [11], in [12] and in [13] was “inactive” throughout. Also, the activity change % (negative = inhibition) in [8] was -7.01% (inactive) and -13.6% (inactive).
Take `CS(=O)(=O)OCCCCOS(C)(=O)=O`: the max response is -16.8% and 23.8% and -11.6% in assay [1]; -9.47% and 11.7% in assay [3]; 2.17% and -2.42% in [6]; 8.02% (inactive) and 2.56% (inactive) in [7]. Moreover, the call in assay [2], in [14], in assay [16], in [17] and in assay [4] was inactive. Also, the Potency result in [15], in assay [9], in assay [10], in [11], in assay [12] and in assay [13] was “inactive” each time.
Consider `c1ccc2[nH]c(-c3cscn3)nc2c1`, for which the max response in [1] was -13.4%; in assay [3], 8.2% and -19.9%; in assay [6] it was -4.89% and -3.75%; in assay [7], 14% (inactive) and 3.02% (inactive). The compound was called inactive in assay [2], in assay [14], in assay [16], in [17], in assay [4] and in [5]. For the same compound, the Potency entry in assay [15], in [9], in assay [11], in assay [12] and in assay [13] was “inactive” each time. Also, the activity change % (negative = inhibition) in assay [8] was -27.5% (inactive).
For `O=c1c(O)c(-c2ccc(O)cc2O)oc2cc(O)cc(O)c12`, the compound was called inactive in assay [14], in [16], in [17], in assay [5] and in assay [19]. Also, the Potency result in assay [15] and in assay [18] was “inactive” each time. For the same compound, the Potency in assay [9] was 3.16 µM (active).
